# The entries come from a sample that favours hits as a whole.
# TbREL1 primary – TbREL1 inhibition, primary screen; 89,000 compounds, 0.49% hits; inhibition, % at 9.66 µM; AID 1117264; TbREL1 RNA ligation, FRET fluorescence;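 active = inhibition above the mean inhibition across all screened compounds plus 3 SD, cut at about 11% in these data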;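 also: 0% = plate median of test wells and 100% = NSC42067 control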
# Target sequence (P86926 whole entry, looked up): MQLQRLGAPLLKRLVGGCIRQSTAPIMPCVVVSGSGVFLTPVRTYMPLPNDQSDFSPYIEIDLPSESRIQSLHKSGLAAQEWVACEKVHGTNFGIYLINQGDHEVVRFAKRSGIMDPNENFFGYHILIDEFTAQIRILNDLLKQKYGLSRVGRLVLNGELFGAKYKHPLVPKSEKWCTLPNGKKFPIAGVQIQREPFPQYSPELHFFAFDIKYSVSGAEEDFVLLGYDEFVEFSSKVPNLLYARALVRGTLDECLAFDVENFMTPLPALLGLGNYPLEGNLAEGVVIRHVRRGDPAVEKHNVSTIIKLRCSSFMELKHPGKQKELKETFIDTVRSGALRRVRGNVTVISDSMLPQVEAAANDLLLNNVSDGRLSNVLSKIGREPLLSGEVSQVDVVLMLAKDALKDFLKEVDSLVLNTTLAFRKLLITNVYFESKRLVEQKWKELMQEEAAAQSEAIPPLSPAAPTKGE
# TbREL1 conf – TbREL1 inhibition, confirmation; shares compounds with TbREL1 primary; TbREL1 RNA ligation, FRET fluorescence; AID 1117282; inhibition, % at 9.66 µM; 390 compounds, 37% hits;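 active = mean inhibition across replicates above a set limit taken from the earlier primary screen, cut at about 11% in these data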;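 also: 0% = REL1 with substrate and DMSO and 100% = REL1 plus control inhibitor NSC42067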
# Numbers without * were called inactive.
SMILES,TbREL1 primary,others
CCOC(=O)[C@@]12CCCC=C1N(CCc1ccc(Cl)cc1)C(=O)[C@H]2CC(=O)NCc1ccccc1,-4.5,
CCOc1ccc(-n2c(SCC(=O)Nc3cccc4ccccc34)nnc2-c2ccco2)cc1,-1.4,
C=CCOC(=O)C1=C(C)N=c2sc(=C3C(=O)N(CC(=O)O)c4ccccc43)c(=O)n2C1c1ccc(OC)cc1 (stereo not given),2.0,
Cc1ccc(-n2c(SCC(=O)Nc3ccccc3-c3ccccc3)nnc2-c2cccnc2)cc1,0.5,
CN1CCN(C(=O)/C=C/c2cn(-c3ccccc3)nc2-c2ccc3c(c2)OCCO3)CC1,-3.7,
Cc1ccccc1NC(=O)[C@@H]1CCCN1S(=O)(=O)c1cccc2cccnc12,-5.0,
CC(C)(C)c1ccc(-c2nnc(SCC(=O)Nc3ccccc3-c3ccccc3)n2Cc2ccco2)cc1,4.5,
CCC(C)NS(=O)(=O)c1ccc(F)c(C(=O)Nc2c(F)cc(F)cc2Br)c1 (stereo not given),19.0*,TbREL1 conf=1.8
O=S(=O)(c1ccc(F)cc1)N1CCC(N2CCCCCC2)CC1,1.1,
O=C(Nc1ccc(F)c(C(F)(F)F)c1)Nc1nnc(-c2ccncc2)s1,6.9,
Cc1cc(OCCOCCNCc2ccccc2)ccc1C(C)C,19.5*,TbREL1 conf=8.8
Cc1ccc(-c2nn(-c3ccccc3)cc2/C=C/C(=O)O)o1,11.1*,TbREL1 conf=4.3
COc1ccccc1N1CCN(C(=O)c2cc3c(C)nn(-c4ccccc4)c3s2)CC1,-1.6,
C[C@H]1[C@@H](OC(=O)NCc2ccc(Cl)cc2)CC[C@@]23CCCN2C(=O)CCC[C@@H]13,-1.7,
COc1ccccc1C(=O)NCC(=O)NNC(=O)c1cccs1,1.2,
O=C(NCCc1c[nH]c2ccccc12)OCc1cn(-c2ccc(Cl)cc2)nn1,-1.3,
COc1ccc(/C=N/NC(=O)c2cccnc2)cc1,1.5,
Oc1ccc(C[C@@H]2CNCCN2CCc2cccc3ccccc23)cc1,2.9,
COc1cc(/C=N/NC(=O)c2cc(-c3ccco3)nc3ccccc23)cc(OC)c1O,-2.9,
COC(=O)C1=C(C)N(Cc2ccc(C(F)(F)F)cc2)C(=NCc2ccc(C(F)(F)F)cc2)NC1c1ccccc1C(F)(F)F (stereo not given),17.2*,TbREL1 conf=24.1*
C[C@@H]1[C@H](c2ccccc2)OC(O)([C@H](Cc2ccccc2)NC(=O)OC(C)(C)C)CN1C (stereo not given in full),-0.9,
CC(C)CCN(C)C1CCN(C(=O)Nc2ccc3c(c2)OCO3)CC1,-1.1,
COc1ccc(OC)c(S(=O)(=O)N2CCCCC2C(=O)N2CCN(CCO)CC2)c1 (stereo not given),-4.0,
C=CCN1C/C(=C/c2ccccc2)N2C(=O)CC(c3ccccc3)N=C12 (stereo not given),-0.9,
Nc1c(C(=O)N/N=C/c2cccnc2)oc2nc(-c3ccco3)cc(-c3ccco3)c12,15.9*,TbREL1 conf=4.0
SMILES,TbREL1 primary,others
NC(=O)c1ccccc1OCc1nc2ccccc2s1,-5.8,
C[C@@H](CN1C2=NC[C@H](Cc3ccccc3)N2C[C@H]1Cc1ccc(O)cc1)NC(=O)CCC1CCCCC1,9.3,
CC(=O)c1ccc(NS(=O)(=O)c2ccccc2)cc1,4.6,
CC(=O)Nc1ccc(NC(=O)c2cccc3ccccc23)cc1,2.6,
Cc1ccc([C@H](C)NC(=O)C2=C(N)N(S(=O)(=O)c3ccc(C)cc3)C(C(=O)c3ccccc3)C2c2ccccc2Cl)cc1 (stereo not given in full),-0.3,
Cc1cc(C)n(CCC(=O)N/N=C/c2ccccc2O)n1,0.7,
CC(C)(C)c1ccc(-c2nnc(SCC(=O)Nc3ccc(S(=O)(=O)Nc4nccs4)cc3)n2-c2ccc(Cl)cc2)cc1,-1.8,
COc1ccccc1C=C1SC(=S)NC1=O,3.0,
CCn1c(Cc2cccs2)nnc1SCC(=O)Nc1cccc2ccccc12,-1.7,
Cc1ccc(-c2nnc3n2N=C(c2ccc(-c4ccccc4)cc2)CS3)cc1,26.7*,TbREL1 conf=2.7
Cc1cc(C)n(CCC(=O)N/N=C/c2ccc(O)cc2O)n1,12.0*,TbREL1 conf=5.0
N=c1c2c(ccn1CCCCc1ccccc1)Oc1ccc3ccccc3c1C2c1ccccc1 (stereo not given),5.8,
CCn1c(SCC(=O)Nc2cccc3ccccc23)nnc1-c1cccs1,-0.5,
O=S(=O)(c1ccc(Cl)cc1)N1CCN(Cc2ccc(O)c3ncccc23)CC1,0.1,
CC(Nc1cc(N2CCNCC2)ccc1[N+](=O)[O-])c1ccccc1 (stereo not given),4.0,
CN(Cc1ccco1)C(=O)c1cccc2c1C(=O)N(Cc1cccnc1)C2,-1.2,
COc1ccc(CC(=O)N(Cc2ccccc2)c2ccccc2C(=O)Nc2cc(OC)ccc2OC)cc1,-1.7,
COC(=O)N/N=C(\C)c1ccc(OC(F)F)cc1,3.6,
C[C@H](NS(=O)(=O)c1ccc([N+](=O)[O-])cc1)C(=O)NCCNC(=O)[C@@H](C)NS(=O)(=O)c1ccc([N+](=O)[O-])cc1,3.8,
COc1ccc2c(c1)CCCN2C(=O)C1CCCN(S(=O)(=O)c2ccc(C(C)(C)C)cc2)C1 (stereo not given),-3.9,
Cc1onc(-c2c(F)cccc2Cl)c1C(=O)Nc1cc(S(=O)(=O)N2CCCCC2)ccc1O,22.5*,TbREL1 conf=2.3
C[C@@H]1CCCN1c1cccc2c1S(=O)(=O)N(C1CC1)CCCO2,5.4,
O=C(CCNC(=O)c1ccc(Cl)cc1)Nc1ncccc1O,19.3*,TbREL1 conf=1.5

# Screening results: PubChem, The Scripps Research Institute Molecular Screening Center
